Pol eta inh-1 – qHTS for Inhibitors of Polymerase Eta. recombinant Pol eta, fluorescent DNA replication assay. Potency, µM (highest dose often 114 µM), usual class: inhibitors. actives 1.2% (n = 390,000)
Target sequence (Q9Y253 whole entry, looked up): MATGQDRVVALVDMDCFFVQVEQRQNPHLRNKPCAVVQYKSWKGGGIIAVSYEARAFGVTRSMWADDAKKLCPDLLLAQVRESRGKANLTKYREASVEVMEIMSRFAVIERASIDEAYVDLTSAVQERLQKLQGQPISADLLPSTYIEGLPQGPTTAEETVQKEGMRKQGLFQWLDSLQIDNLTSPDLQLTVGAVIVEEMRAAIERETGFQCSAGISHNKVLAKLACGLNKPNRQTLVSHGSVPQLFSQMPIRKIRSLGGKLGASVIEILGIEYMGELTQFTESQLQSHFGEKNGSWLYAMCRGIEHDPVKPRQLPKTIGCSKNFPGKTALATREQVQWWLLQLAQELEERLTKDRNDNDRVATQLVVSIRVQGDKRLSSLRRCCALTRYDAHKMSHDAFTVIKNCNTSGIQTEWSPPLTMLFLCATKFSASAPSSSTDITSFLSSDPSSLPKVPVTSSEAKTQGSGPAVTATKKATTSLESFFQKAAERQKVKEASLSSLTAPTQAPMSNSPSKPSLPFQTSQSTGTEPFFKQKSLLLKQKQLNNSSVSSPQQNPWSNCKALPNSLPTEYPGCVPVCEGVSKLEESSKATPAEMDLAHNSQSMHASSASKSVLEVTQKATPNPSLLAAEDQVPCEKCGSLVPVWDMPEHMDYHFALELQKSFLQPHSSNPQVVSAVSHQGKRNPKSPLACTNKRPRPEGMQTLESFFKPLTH
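Fluorescent replication assay: 50 nM final substrate added after a 15 min room-temperature compound preincubation with 10 nM enzyme. Signal taken at 0 min and again at 10 min.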
Pol kappa inh-1 – qHTS for Inhibitors of Polymerase Kappa; DNA polymerase kappa (Homo sapiens), Q9UBT6; purified Pol kappa, fluorescent DNA synthesis assay, 10 min; actives 0.53% (n = 400,000); Potency, µM (doses to about 107 µM), usual class: inhibitors
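Kinetic fluorescence readout at 0 and 10 min followed reaction start with substrate at 50 nM final. Beforehand, enzyme (10 nM Pol kappa) stood 15 min with compound at room temperature; buffer-only wells were negative controls.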
L3MBTL1 inh – qHTS Assay for the Inhibitors of L3MBTL1 | Lethal(3)malignant brain tumor-like protein 1 (Homo sapiens), Q9Y468 | AlphaScreen L3MBTL1–H3K9me1 peptide binding | Potency, µM (highest dose often 57.1 µM), most hits filed as inhibitors | actives 0.66% (n = 230,000) | AID 485360, 2010; further: nearly all actives have a fitted effect of over 60% in size
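First, the protein-peptide complex forms for 30 min at room temperature (L3MBTL1 50 nM, biotinylated H3K9me1 peptide 75 nM). Next, compounds are pin-transferred and incubated 30 min. Finally, AlphaScreen beads are added and read after 30 min.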
WRN inhibitor – qHTS for Inhibitors of WRN Helicase. Bifunctional 3'-5' exonuclease/ATP-dependent helicase WRN (Homo sapiens), Q14191. WRN helicase unwinding, fluorescent forked duplex, kinetic. Potency, µM (doses to about 114 µM), usual class: inhibitors. actives 0.46% (n = 360,000); further: nearly all actives have a fitted effect of over 55% in size
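Fluorescence dequenching readout, ex 525 nm/em 598 nm, kinetic mode: forked duplex DNA (100 nM final) with adjacent fluorophore and quencher unwound by WRN (20 nM final) with 2 mM ATP. Compound preincubation 15 min, room temperature.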
Pol iota inh – qHTS for Inhibitors of Polymerase Iota; actives 1% (n = 390,000); DNA polymerase iota (Homo sapiens), Q9UNA4; Potency, µM (highest dose often 115 µM), hits mostly inhibitors; Pol iota fluorescent replication assay, 10 min
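Pol iota at 10 nM preincubated 15 min with compounds at room temperature; reaction started with fluorescent substrate, 50 nM final. Fluorescence read kinetically at 0 and 10 min; buffer-only wells as negative control.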
POLB inh – qHTS Assay for Inhibitors of DNA Polymerase Beta. P06746. Potency, µM (titrated, usually from 114 µM), actives largely listed as inhibitors. Pol beta primer extension/strand displacement, fluorescence kinetic. actives 1.3% (n = 340,000)
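Preincubation: enzyme (10 nM) with compound, 15 min, RT. Reaction: substrate added to 50 nM final. Reads: 0 and 10 min. Analysis: normalized, Hill fit.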
GALK inh confirm – Confirmation Assay for Inhibitors of Human Galactokinase (GALK) | shares compounds with Pol eta inh-1 | purified GALK, Kinase-Glo ATP depletion luminescence | Potency, µM (series often up to 115 µM), hits mostly inhibitors | actives 70% (n = 150) | AID 2015, 2009
Redox cycling – Confirmatory Assay for Inhibitors of Human Galactokinase (GALK): Phenol-HRP redox assay counterscreen | Phenol red-HRP H2O2 redox cycling, absorbance 600 nm | Potency, µM (top dose mostly 115 µM), hits mostly inhibitors | actives 40% (n = 150) | shares compounds with Pol eta inh-1
HEK293 tox – Secondary Assay for Inhibitors of Human Galactokinase (GALK): HEK-293 Cell Viability Assay. Potency, µM (highest dose often 46.1 µM), usual class: inhibitors. shares compounds with Pol eta inh-1. HEK-293 viability, ATP luminescence (CellTiter-Glo), 24/48 h. actives 10% (n = 170)
Pol kappa inh-2 – qHTS for Inhibitors of Polymerase Kappa: Confirmatory Assay for Cherry-picked Compounds. shares compounds with Pol eta inh-1. purified Pol-kappa, fluorescent strand-displacement substrate. Potency, µM, usual class: inhibitors. actives 76% (n = 920). AID 720501, 2013
Pol eta inh-2 – qHTS for Inhibitors of Polymerase Eta: Confirmatory Assay for Cherry-picked Compounds; shares compounds with Pol eta inh-1; Pol eta primer extension, TAMRA/BHQ fluorescence, 10 min; Potency, µM, most hits filed as inhibitors; actives 64% (n = 2,600)
Hits are given with their value; . = inactive; ? = inconclusive; / = not tested or not shown; ! = not active in a repeat; [ ] = remark or other dose. Sampled rows, rich in hits. Any-hit rate of the full collection: about 2.5%. The call rests on the fitted dose curve; in most records, active means well fitted curve in the direction sought with a large enough effect; inconclusive means small, poorly fitted or top-dose-only effect, or another doubt; inactive means no such curve, though single readings can be large; an effect the other way counts as inactive or inconclusive.

SMILES	Pol eta inh-1	Pol kappa inh-1	L3MBTL1 inh	WRN inhibitor	Pol iota inh	POLB inh	Pol eta inh-2	others
O=C1NC(=O)N(Cc2ccccc2)C(=O)/C1=C/N1CCCc2ccccc21	.	.	?	.	?	.	/
C=CCOC(=O)C1C(C(=O)O)C2(Cl)C(Cl)=C(Cl)C1(Cl)C2(Cl)Cl (stereo not drawn)	.	.	/	.	?	/	/
O=C(O)CC1OCC=C2CN3CCC45c6ccccc6NC4C1C2CC35 (stereo not drawn)	.	.	/	.	?	.	/
CC1CC2CC(=O)CCC2(C)C2CCC3(C)C(O)CCC3C12 (stereo not drawn)	.	/	/	.	/	/	/
CCc1ccc(N2C(=O)NC(=O)/C(=C\c3cc(C)n(-c4cc(C(=O)O)cc(C(=O)O)c4)c3C)C2=O)cc1	14.1µM	?	/	?	20µM	11.2µM	30.1	Pol kappa inh-2=11.9
CC(C)(C)N1C(=O)NC(=O)/C(=C\c2ccc3c(c2)CCN3CCCCl)C1=O	?	.	/	.	?	?	/
Cc1ccc(N2C(=O)NC(=O)/C(=C\C=C\c3ccco3)C2=O)cc1C	22.4µM	25.1µM	?	15.8µM	10µM	39.8µM	60.1
O=C(O)CC1OCC=C2CN3CCC45C6=CC(=O)C(=O)C([N+](=O)[O-])=C6NC4C1C2CC35 (stereo not drawn)	5.01µM	39.8µM	25.1µM	.	1.78µM!	?	/	GALK inh confirm=10.6µM;Redox cycling=5.3µM;HEK293 tox=.
O=C(c1ccc2c(c1)N(Cc1cccc(F)c1)C(=O)c1ccccc1S2)N1CCC2(CC1)OCCO2	?	.	/	/	.	22.4µM	?	Pol kappa inh-2=?
Cc1cc(/C=C2\C(=O)NC(=O)N(c3cccc(F)c3)C2=O)c(C)n1-c1ccc(C(=O)O)c(Cl)c1	14.1µM	?	?	.[11.6 µM]	?	25.1µM	33.8
C=CCN1C(=O)/C(=C/c2cc(C)n(-c3cccnc3)c2C)C(=O)NC1=S	.	.	.	?	.	.	/
COC(=O)C1=C(c2cccc(C#N)c2)C[C@@H]2CC[C@H]1N2C(=O)NCCOc1ccccc1Cl	.	.	.	.	.	/	/
Cc1c(Cl)cccc1N1C(=O)NC(=O)/C(=C\c2cc(C)n(-c3cccc(C(=O)O)c3C)c2C)C1=O	35.5µM	79.4µM	.	.[11.6 µM]	11.2µM	?	?
O=c1cc(-c2ccc(O)c(O)c2)oc2c(C3O[C@H](CO)[C@@H](O)[C@H](O)[C@H]3O)c(O)cc(O)c12 (stereo partly drawn)	?	20µM	10µM	.	28.2µM	20µM	?	Pol kappa inh-2=18.9
O=c1ccc2cc(OC3O[C@H](CO)[C@@H](O)[C@H](O)[C@H]3O)c(O)cc2o1 (stereo partly drawn)	.	.	.	.	.	/	/
O=C1NC(=O)N(c2ccccc2)C(=O)/C1=C/c1ccc2c(c1)Cc1ccccc1-2	/	/	/	/	/	.	/
COc1ccc(C2CC(=O)Oc3c2c(=O)oc2ccccc32)c(OC)c1OC (stereo not drawn)	/	.	/	/	?	.	/
C=CCN1C(=O)/C(=C/c2ccc(Br)s2)C(=O)NC1=S	20µM	79.4µM	.	56.2µM	17.8µM	?	?
Ic1cncc(OC[C@@H]2CCN2)c1	/	.[19.4 µM]	/	/	/	/	/
COc1cc2c(cc1OC)[C@@]13CCN4CC5=CCO[C@H]6CC(=O)N2[C@H]1[C@H]6[C@H]5C[C@H]43	.	.	.	.	.	.	/
O=C(c1ccc2c(c1)N(Cc1ccc(F)cc1Cl)C(=O)c1ccccc1S2)N1CCC2(CC1)OCCO2	.	.	/	/	.	.	/
C[C@@H]1O[C@@H](O[C@@H]2C=C3CC[C@@H]4[C@@H](CC[C@]5(C)[C@H](c6ccc(=O)oc6)CC[C@@]45O)[C@@]3(C)CC2)[C@H](O)[C@H](O)[C@H]1O	/	.	/	/	.	/	/
COc1cc(O)c(C(=O)O)c(-c2cc(O)c(O)cc2C)c1	10µM	?	/	.	?	20µM	?
N#CCP(=S)(c1ccccc1)c1ccccc1	.	.	.	.	.	.	/
C=CCN1C(=O)/C(=C/c2ccc3c(c2)CCCN3CCC)C(=O)NC1=S	70.8µM	?	.	56.2µM	?	?	67.5
SMILES	Pol eta inh-1	Pol kappa inh-1	L3MBTL1 inh	WRN inhibitor	Pol iota inh	POLB inh	Pol eta inh-2	others
Cc1cccc(N2C(=O)NC(=O)/C(=C\c3cccn3-c3ccc(Cl)cc3)C2=O)c1	11.2µM	79.4µM	.	?	22.4µM	22.4µM	60.1
CCc1ccc(N2C(=O)NC(=O)/C(=C/c3ccsc3)C2=O)cc1	/	/	/	/	/	.	/
O=C1NC(=O)N(Cc2ccccc2)C(=O)/C1=C\C=C\c1ccco1	17.8µM	35.5µM	/	50.1µM	15.8µM	20µM	75.7
O=C(O)CCC(=O)NCCC1=c2ccccc2=N/C1=C\c1c(O)n(Cc2ccc(F)cc2)c(=S)[nH]c1=O	50.1µM	?	.	79.4µM	?	.	?
O=C1NC(=O)N(c2ccccc2)C(=O)/C1=C/C=C/c1ccco1	12.6µM	39.8µM	/	?	?	?	37.9
CCn1ncc(-c2ccnc3cc(C(=O)O)nn23)c1C	25.1µM	.	15.8µM	.[11.6 µM]	35.5µM	?	?
O=C(O)C1C(C(=O)O)C2(Cl)C(Cl)=C(Cl)C1(Cl)C2(Cl)Cl (stereo not drawn)	.	79.4µM	.	.[11.6 µM]	44.7µM	/	?

Screening data (PubChem)
